Test [1] has as its target Lysosomal acid glucosylceramidase (Homo sapiens) (UniProt P04062). Description: Glucocerebrosidase-p2 (AID 348; in the data active means potency below about 10 µM; further: potency means the concentration at half of the fitted maximal effect). The conditions noted are these: purified GBA, blue fluorogenic substrate, 40 min. A digest of the protocol:
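Compounds titrated from 0.6 nM upwards against 0.2 nM enzyme in pH 5.9 citric acid/KH2PO4, taurocholate, tween-20; blue fluorogenic substrate 80 uM, 40 min room temperature, stopped and read Ex 365/Em 440 for AC50.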

The target of test [2] is Cytochrome P450 1A2 (Homo sapiens) (UniProt P05177). Put plainly: p450-cyp1a2 (AID 410; calls by dose curve; further: potency means the concentration at half of the fitted maximal effect;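 on activity change, negative = inhibition: -100% = full effect of reference inhibitor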). A digest of the protocol: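 20nM CYP1A2 with 100uM Luciferin-ME (at Km) in 100mM KPO4; compound preincubated 10 min, NADPH regeneration added, 60 min at room temperature. Luciferin quantified by luminescence after detection reagent; normalized to 57 uM furafylline.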
Test [3] has as its target Glucocorticoid receptor (Homo sapiens) (UniProt P04150). Put plainly: GR-GFP Redistribution (AID 450;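 active means compounds whose dose series gives a full or clear partial fitted curve of increased nuclear translocation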; further: potency means the concentration at half of the fitted maximal effect). To be noted: U2OS GR-GFP nuclear translocation, laser cytometry, 2 h.
Test [4] has the same target. Put plainly: GR-EFC Redistribution (AID 451; calls by dose curve; further: potency means the concentration at half of the fitted maximal effect). To be noted: CHO-K1 GR-EFC translocation, beta-gal luminescence, 2 h. The essentials: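 CHO-K1 cells stably expressing nuclear-localized β-gal enzyme acceptor and GR fused C-terminally to the enzyme donor fragment; ligand-driven nuclear translocation restores β-gal by complementation. Compounds titrated up to 46 uM final, 2 h at 37 °C; luminescence read.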

The target of test [5] is Mitogen-activated protein kinase 10 (Mus musculus) (UniProt Q61831). Put plainly: JNK3 AlphaScreen Assay (AID 530; active means well fitted curve in either direction with a large enough effect, not every such curve was filed as active;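 further: kinase came from lysate of stimulated human HepG2 cells; signal reports phosphorylation of biotinylated GST-cJun 1-79 at Ser73 with 10 µM ATP; on the % scale 0 is the no-effect control and ±100 the full control effect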). The essentials: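 Inhibitors reduce antibody binding to phosphorylated biotin-cJun, lowering AlphaScreen luminescence. Lysates from HepG2 cells pre-activated by IL-1beta plus TNF-alpha supplied JNK3; compounds were titrated.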
In test [6] the target is 3',5'-cyclic-AMP phosphodiesterase 4B (Homo sapiens) (UniProt Q07343). Description: qHTS Assay for Inhibitors of PDE-IV (AID 607; active means well fitted activation curve with a large enough effect in the main read-out, with a control signal flat, not every such curve was filed as active; further: % of control where 0% means no effect). The essentials: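 ACTOne HEK293 cells carry a modified cAMP-gated CNG channel and express endogenous PDE4; plated 1000 cells/well, compounds up to 22.9 uM final. Membrane-potential dye fluorescence (ex 535/em 590) was read; parental cells received 10 uM forskolin + 100 uM RO 20-1724.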

Test [7] can be described thus: qHTS Assay for Identification of Small Molecule Agonists for Hypoxia Response Element Signaling Pathway (AID 914; active means well fitted activation curve with a large enough effect in the signal ratio, with a control signal flat, not every such curve was filed as active; the % refers to the signal ratio; further: potency means the concentration at half of the fitted maximal effect). To be noted: ME-180 HRE-bla reporter, beta-lactamase ratio, CoCl2, 17 h; activation: stronger effect = higher value. A digest of the protocol:
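In Opti-MEM containing 0.5% dialyzed FBS and 10 mM HEPES, ME-180 HRE-bla cells received a compound titration and EC50 CoCl2. They were incubated 17 hours, then CCF4-loaded 2.5 hours at room temperature before ratio reading.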

The nature of test [8]: qHTS Assay for Lipid Storage Modulators (AID 1519; calls by dose curve). To be noted: Drosophila S3 cells, BODIPY lipid droplet/cell ratio, laser cytometry, cells loaded with oleic acid; for activity change, negative = inhibition: at 57.5 µM (top of the series). A digest of the protocol: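 Cells seeded at 5,000 per well were treated with compounds over a concentration series and loaded with oleic acid (400 uM, as added). Lipid droplet fluorescence (488 nm excitation, 500-530 nm channel) was read by laser-scanning cytometry and normalized to 20 uM Triacsin C.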

Test [9] has as its target Dual specificity protein kinase CLK4 (Homo sapiens) (UniProt Q9HAZ1). Put plainly: qHTS Assay for Inhibitors of CDC-like Kinase 4 (Kinase-Glo Assay) (AID 1770). Further: nearly all actives have a fitted effect of over 65% in size. Further: potency means the concentration at half of the fitted maximal effect. A digest of the protocol: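 Luminescent ATP-depletion read-out (Kinase-Glo) after 4.5 h room-temperature reaction of Clk4 (25 nM final) with RS peptide (100 uM) and ATP (1 uM), pH 7.5 Tris buffer with MgCl2 and DTT.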

For test [10] the target is unchanged. Description: qHTS Assay for Inhibitors of CDC-like Kinase 4 (ADP-Glo Assay) (AID 1771). Further: nearly all actives have a fitted effect of over 70% in size. Further: potency means the concentration at half of the fitted maximal effect. A digest of the protocol:
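25 nM Clk4 with 100 uM RS repeat peptide and 1 uM ATP (final) in buffer with 2 mM MgCl2, 0.5 mM EGTA, 2.5 mM DTT, 0.01% Triton X-100; 1 h at room temperature; ADP-Glo luminescence for ADP formed.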

Test [11] has the same target. Put plainly: qHTS Assay for Inhibitors of CDC-like Kinase 4 (ADP-FP Assay) (AID 1795). Further: nearly all actives have a fitted effect of over 60% in size. Further: potency means the concentration at half of the fitted maximal effect. A digest of the protocol:
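Kinase activity was measured as ADP production using Transcreener orange tracer (4 nM) and ADP antibody (1 ug/mL) fluorescence polarization, with ADP calculated from a calibration curve. The 1 h reaction contained 6.25 nM Clk4, 1 uM ATP and 100 uM RS peptide at pH 7.5 with Mg2+.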

Test [12] deals with Ubiquitin carboxyl-terminal hydrolase 1 (Homo sapiens) (UniProt O94782). Put plainly: Inhibitors of USP1/UAF1: Pilot qHTS (AID 504865).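 Further: rhodamine fluorescence freed from ubiquitin-rhodamine substrate followed over time; top concentration of the series differs between compounds; on the % scale 0 is the no-effect control and ±100 the full control effect; nearly all actives have a fitted effect of over 35% in size.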 A digest of the protocol:
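Deubiquitinase activity followed as kinetic rhodamine fluorescence release from 150 nM Ub-Rho. 1 nM USP1/UAF1 with compound, after 15 min room-temperature preincubation, in HEPES pH 7.8 buffer containing TCEP, EDTA, BSA and Tween-20.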

A short description of test [13]: Primary qHTS for small molecule stabilizers of the endoplasmic reticulum resident proteome: Secreted ER Calcium Modulated Protein (SERCaMP) assay (AID 1508630). Further: on the % scale 0 is the no-effect control and ±100 the full control effect. The essentials:
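GLuc-SERCaMP-expressing SH-SY5Y cells, pretreated 16 h with compound, are challenged with thapsigargin to empty ER calcium stores; after 4 h, coelenterazine is added directly to the medium and luminescence is imaged.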

Test [14] in a line: AP1 Signaling Pathway (AID 357; active means well fitted curve in either direction with a large enough effect, not every such curve was filed as active;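 further: ME-180 reporter cells stimulated with EGF at its EC50 level; on the % scale 0 is the no-effect control and ±100 the full control effect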). The conditions noted are these: ME-180 AP-1-bla reporter, EGF-induced, beta-lactamase ratio, 5 h; at 7.69 µM (top of the series) unless noted. A digest of the protocol:
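Titration-series screen for positive or negative modulators of EC50 EGF-induced signaling in ME-180 cells carrying an AP-1-driven beta-lactamase reporter. After 5 hours at 37 degrees Celsius, CCF4 460nm/530nm emission ratio gave %Activity; AC50 values derived.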

Test [15] in a line: NFAT Signaling Pathway (AID 444; active means well fitted curve in either direction with a large enough effect, not every such curve was filed as active;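 further: carbachol stimulus at about its EC50 of 1 µM final; on the % scale 0 is the no-effect control and ±100 the full control effect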). To be noted: Jurkat NFAT-bla M1, carbachol, beta-lactamase ratio, 5 h; at 7.69 µM (top of the series) unless noted. A digest of the protocol: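 Jurkat cells carrying an NFAT-driven β-lactamase reporter and co-transfected muscarinic M1 receptor were treated with compound plus carbachol (1 uM final, an EC50 level) for 5 h at 37 °C. CCF4 loading followed for 1 h at RT; 460/530 nm ratio gave %activity.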

Test [16] can be described thus: Stat Signaling Pathway (AID 446; active means well fitted curve in either direction with a large enough effect, not every such curve was filed as active). To be noted: ME-180 (cervical carcinoma) SIE beta-lactamase reporter, IL-6 stimulated, 5 h; at 7.69 µM (top of the series) unless noted. A digest of the protocol:
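ME-180 SIE-bla cells; overnight plating; cpd + IL-6 40 pM, 5 h, 37 C; LiveBLAzer 2.5 h RT; 460/530 nm emission ratio. Normalized to 300 pM IL-6 and 125 nM JAK inhibitor controls.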

The target in test [17] is Cytochrome P450 3A4 (Homo sapiens) (UniProt P08684). Put plainly: qHTS Assay for Activators of Cytochrome P450 3A4 (AID 885). Further: nearly all actives have a fitted effect of over 65% in size. The essentials:
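20nM CYP3A4 + 25uM Luciferin-PPXE (=KM), 200mM KPO4; cpd 10 min RT; NADPH regen, 60 min RT; stop w/ detection buffer, 20 min; luminescence. Normalized to 57 uM ketoconazole.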

Where [18] appears, read: measured here: cell count channel max response.
The mark [19] stands for this setting: measured here: lipid channel max response.

Results filed as inconclusive are left out. Calls of active or inactive are those of the source. Unless noted, the call rests on the fitted dose curve; in most records, active means well fitted curve in the direction sought with a large enough effect; inconclusive means small, poorly fitted or top-dose-only effect, or another doubt; inactive means no such curve, though single readings can be large; an effect the other way counts as inactive or inconclusive. Where only a bound is given, the exact number is not on record here.

Sequence of Cytochrome P450 3A4 (Homo sapiens) (P08684 whole entry, looked up): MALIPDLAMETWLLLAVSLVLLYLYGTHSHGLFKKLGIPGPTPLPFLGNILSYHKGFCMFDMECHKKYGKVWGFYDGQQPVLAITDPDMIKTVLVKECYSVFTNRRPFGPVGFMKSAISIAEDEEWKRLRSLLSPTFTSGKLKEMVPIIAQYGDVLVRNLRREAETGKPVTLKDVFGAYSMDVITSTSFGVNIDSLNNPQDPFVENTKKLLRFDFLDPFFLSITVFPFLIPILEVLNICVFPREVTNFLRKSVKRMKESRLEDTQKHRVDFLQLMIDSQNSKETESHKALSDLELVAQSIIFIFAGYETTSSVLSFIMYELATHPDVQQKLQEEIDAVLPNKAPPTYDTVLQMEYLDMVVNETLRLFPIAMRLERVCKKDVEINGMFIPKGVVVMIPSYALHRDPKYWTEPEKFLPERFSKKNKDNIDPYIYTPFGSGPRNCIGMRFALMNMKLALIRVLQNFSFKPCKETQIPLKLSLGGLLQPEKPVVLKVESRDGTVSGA
Sequence of Cytochrome P450 1A2 (Homo sapiens) (P05177 whole entry, looked up): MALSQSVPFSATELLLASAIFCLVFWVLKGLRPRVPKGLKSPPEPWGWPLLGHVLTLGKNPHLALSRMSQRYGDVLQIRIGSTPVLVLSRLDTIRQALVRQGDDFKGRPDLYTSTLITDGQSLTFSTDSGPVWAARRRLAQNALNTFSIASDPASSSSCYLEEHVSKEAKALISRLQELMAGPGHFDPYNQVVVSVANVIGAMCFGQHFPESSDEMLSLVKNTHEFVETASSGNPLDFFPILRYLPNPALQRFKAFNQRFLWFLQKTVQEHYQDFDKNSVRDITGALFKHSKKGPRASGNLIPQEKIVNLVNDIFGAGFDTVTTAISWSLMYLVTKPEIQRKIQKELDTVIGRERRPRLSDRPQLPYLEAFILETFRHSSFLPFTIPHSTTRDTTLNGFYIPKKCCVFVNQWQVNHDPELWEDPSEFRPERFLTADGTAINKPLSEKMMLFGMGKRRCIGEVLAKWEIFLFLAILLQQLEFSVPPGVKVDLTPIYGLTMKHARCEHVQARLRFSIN
Sequence of Ubiquitin carboxyl-terminal hydrolase 1 (Homo sapiens) (O94782 whole entry, looked up): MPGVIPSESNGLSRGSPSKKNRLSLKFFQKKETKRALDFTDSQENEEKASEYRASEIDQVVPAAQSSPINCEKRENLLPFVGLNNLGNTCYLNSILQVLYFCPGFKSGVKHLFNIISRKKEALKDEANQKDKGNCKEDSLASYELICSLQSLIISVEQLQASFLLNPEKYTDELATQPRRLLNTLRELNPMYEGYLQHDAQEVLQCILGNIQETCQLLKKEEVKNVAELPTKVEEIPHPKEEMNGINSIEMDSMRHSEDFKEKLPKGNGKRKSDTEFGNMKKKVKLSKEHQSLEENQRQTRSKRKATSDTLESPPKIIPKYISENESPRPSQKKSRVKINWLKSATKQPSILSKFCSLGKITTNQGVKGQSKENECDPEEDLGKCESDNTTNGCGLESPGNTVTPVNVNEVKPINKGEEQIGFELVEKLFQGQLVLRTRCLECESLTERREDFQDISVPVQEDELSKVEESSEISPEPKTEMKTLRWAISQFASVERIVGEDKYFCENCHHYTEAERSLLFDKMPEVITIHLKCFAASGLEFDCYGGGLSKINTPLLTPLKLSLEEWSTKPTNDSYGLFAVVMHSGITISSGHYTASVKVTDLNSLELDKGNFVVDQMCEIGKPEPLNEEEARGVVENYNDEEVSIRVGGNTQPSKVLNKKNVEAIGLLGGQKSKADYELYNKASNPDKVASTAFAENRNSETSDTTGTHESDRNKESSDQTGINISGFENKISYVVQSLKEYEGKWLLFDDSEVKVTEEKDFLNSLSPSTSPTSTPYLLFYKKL
Sequence of Dual specificity protein kinase CLK4 (Homo sapiens) (Q9HAZ1 whole entry, looked up): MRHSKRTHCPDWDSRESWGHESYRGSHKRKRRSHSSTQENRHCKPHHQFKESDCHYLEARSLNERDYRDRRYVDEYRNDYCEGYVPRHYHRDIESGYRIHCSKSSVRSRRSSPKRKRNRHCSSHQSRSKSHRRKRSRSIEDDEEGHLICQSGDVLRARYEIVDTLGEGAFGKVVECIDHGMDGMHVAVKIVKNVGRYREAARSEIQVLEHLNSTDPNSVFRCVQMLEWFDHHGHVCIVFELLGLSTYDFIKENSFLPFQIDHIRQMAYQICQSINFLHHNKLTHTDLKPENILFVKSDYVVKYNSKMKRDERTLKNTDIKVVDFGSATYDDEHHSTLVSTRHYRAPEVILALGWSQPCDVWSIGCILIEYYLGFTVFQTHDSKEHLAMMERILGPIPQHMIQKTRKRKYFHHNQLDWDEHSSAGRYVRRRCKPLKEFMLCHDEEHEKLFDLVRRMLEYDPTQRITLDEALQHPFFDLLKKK
Sequence of 3',5'-cyclic-AMP phosphodiesterase 4B (Homo sapiens) (Q07343 whole entry, looked up): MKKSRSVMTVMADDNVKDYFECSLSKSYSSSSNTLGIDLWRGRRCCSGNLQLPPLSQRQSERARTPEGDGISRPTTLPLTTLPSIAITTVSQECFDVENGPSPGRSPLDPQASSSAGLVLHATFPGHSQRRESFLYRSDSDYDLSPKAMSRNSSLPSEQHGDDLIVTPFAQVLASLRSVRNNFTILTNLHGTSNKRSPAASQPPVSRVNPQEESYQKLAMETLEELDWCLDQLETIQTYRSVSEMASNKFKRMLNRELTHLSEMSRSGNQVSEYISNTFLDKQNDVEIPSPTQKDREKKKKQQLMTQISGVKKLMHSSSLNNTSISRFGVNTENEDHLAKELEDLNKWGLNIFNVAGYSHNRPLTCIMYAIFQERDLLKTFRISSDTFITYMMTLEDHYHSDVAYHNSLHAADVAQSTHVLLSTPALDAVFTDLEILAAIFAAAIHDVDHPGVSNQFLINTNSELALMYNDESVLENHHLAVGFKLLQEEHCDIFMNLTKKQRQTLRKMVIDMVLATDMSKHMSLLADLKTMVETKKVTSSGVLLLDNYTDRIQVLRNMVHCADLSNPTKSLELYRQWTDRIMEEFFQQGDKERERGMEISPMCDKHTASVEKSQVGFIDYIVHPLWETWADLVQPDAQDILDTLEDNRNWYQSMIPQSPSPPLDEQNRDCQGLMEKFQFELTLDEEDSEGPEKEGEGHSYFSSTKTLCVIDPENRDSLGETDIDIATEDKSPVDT
Sequence of Lysosomal acid glucosylceramidase (Homo sapiens) (P04062 whole entry, looked up): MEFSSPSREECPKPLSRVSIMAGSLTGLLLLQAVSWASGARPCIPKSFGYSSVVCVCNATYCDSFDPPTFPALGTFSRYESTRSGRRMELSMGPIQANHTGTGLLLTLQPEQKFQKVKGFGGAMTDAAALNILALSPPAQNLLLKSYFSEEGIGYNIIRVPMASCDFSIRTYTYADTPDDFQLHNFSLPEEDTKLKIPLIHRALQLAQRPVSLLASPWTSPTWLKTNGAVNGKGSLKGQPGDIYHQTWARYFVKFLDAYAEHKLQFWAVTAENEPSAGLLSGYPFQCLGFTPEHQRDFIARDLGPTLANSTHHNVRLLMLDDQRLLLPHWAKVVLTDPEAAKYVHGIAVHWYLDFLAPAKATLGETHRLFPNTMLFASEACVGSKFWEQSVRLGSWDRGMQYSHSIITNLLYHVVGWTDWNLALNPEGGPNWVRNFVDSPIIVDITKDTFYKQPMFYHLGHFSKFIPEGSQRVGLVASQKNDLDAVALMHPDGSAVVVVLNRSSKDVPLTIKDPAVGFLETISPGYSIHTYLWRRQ
Sequence of Glucocorticoid receptor (Homo sapiens) (P04150 whole entry, looked up, the tested form may be a part): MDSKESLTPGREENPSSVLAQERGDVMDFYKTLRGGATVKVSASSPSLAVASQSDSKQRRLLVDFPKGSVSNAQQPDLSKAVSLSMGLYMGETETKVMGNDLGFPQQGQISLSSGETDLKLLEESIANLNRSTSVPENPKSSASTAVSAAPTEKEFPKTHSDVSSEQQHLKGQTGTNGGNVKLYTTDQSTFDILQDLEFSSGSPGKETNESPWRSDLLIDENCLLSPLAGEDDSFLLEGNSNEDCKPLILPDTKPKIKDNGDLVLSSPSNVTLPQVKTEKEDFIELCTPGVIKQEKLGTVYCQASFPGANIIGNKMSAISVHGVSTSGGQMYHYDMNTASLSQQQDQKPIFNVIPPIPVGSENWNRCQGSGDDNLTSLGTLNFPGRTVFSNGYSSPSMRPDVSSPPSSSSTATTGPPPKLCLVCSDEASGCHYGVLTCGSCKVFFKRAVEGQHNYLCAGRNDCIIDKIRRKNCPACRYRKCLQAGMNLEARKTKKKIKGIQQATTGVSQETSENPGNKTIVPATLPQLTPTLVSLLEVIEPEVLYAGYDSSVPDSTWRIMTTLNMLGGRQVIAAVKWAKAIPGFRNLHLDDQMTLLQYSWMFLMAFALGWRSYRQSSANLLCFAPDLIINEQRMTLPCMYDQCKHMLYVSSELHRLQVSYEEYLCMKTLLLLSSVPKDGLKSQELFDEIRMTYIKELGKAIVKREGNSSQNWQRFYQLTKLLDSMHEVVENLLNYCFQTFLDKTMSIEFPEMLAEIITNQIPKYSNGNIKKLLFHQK

Take `COCCn1c(=O)c(-c2ccc(Cl)cc2)nc2cnc(Nc3ccccc3)nc21`: the Potency in test [1] was > 11.4 µM (inactive); in test [2], 20 µM (active); in test [3], > 9.22 µM (inactive); in [4] it was > 46 µM (inactive); in test [7], 2.51 µM (active). Also, in test [5], the call was inactive. Besides, the Potency entry in test [6], in [9], in test [10], in test [11], in [12] and in test [13] was “inactive” each time. In test [8], the activity change, negative = inhibition was 3.97% (inactive). The max response was found to be 10.8% in [8] (setting [18]) and 12.1% in [8] (setting [19]).
For `c1nc(NC2CCNCC2)c2cc(-c3ccoc3)ccc2n1`, the activity change, negative = inhibition in test [14] was -0.789% (inactive); in test [15] it was 12.3% (inactive); in [8] it was 0.0897% (inactive). The Potency is 25.1 µM (active) in test [2]; > 46 µM (inactive) in test [3]; > 46 µM (inactive) in test [4]; 0.891 µM (active) in [9]; 1 µM (active) in test [10]; 0.631 µM (active) in test [11]. The activity, negative = inhibition in test [16] is -3% (inactive). Further, the compound was classed as inactive in test [5]. In addition, the Potency entry in [6], in [12] and in [13] was “inactive” each time. For the same compound, the max response in test [8] (setting [18]) stood at 13.4%; in test [8] (setting [19]), 11.3%.
With `COCCNc1nc(-c2ccccc2Cl)nc2ccccc12`, the Potency in [1] is 11 µM (inactive); in [2], 0.126 µM (active); in test [3] it was > 46 µM (inactive); in test [4], > 46 µM (inactive); in test [9], 15.8 µM (active); in test [10], 8.91 µM (active). Besides, the activity change, negative = inhibition in test [14] was -0.0888% (inactive); in test [15], 7.18% (inactive); in test [8], 3.23% (inactive). Also, in [16], the activity, negative = inhibition was -3.65% (inactive). In addition, in test [5], the outcome was inactive. Further, the Potency entry in test [17] and in test [13] was “inactive” in each case. The max response came to 2.91% in test [8] (setting [18]) and 4.03% in test [8] (setting [19]).
`Cc1nc2cnc(N3CCN(C)CC3)nc2n(C)c1=O`: the Potency was > 11.4 µM (inactive) in [1], 12.6 µM (active) in test [2], > 9.22 µM (inactive) in test [3] and > 46 µM (inactive) in test [4]. The results for the activity change, negative = inhibition in test [14], in [15] and in test [8] were 2.98% (inactive), 8.62% (inactive) and 3.28% (inactive), respectively. Moreover, the activity, negative = inhibition in [16] was -15% (inactive). For the same compound, the result in [5] was inactive. The Potency result in [6], in test [9], in test [11], in test [12] and in [13] was “inactive” throughout. In addition, the figures for the max response in test [8] (setting [18]) and in test [8] (setting [19]) were 5.81% and 7.23%, respectively.
Turning to `CN1CCN(c2ncc3nc(-c4cccc(C#N)c4)c(=O)n(Cc4ccc(F)cc4)c3n2)CC1`, the Potency is > 11.4 µM (inactive) in test [1], > 9.22 µM (inactive) in [3], > 46 µM (inactive) in test [4] and 3.16 µM (active) in test [7]. In addition, the Potency result in test [2], in test [6], in test [17], in [9], in [10] and in [12] was “inactive” each time. Moreover, the Potency entry in test [13] was “inactive”. Also, the outcome in test [5] was inactive. In addition, the activity change, negative = inhibition in test [8] is -3.63% (inactive). The max response in [8] (setting [18]) is 1.09%; in [8] (setting [19]), -4.23%.
Consider `O=c1cnc2cnc(Nc3ccccc3)nc2n1Cc1cccs1`, for which the Potency is > 11.4 µM (inactive) in test [1]; 1 µM (active) in [2]; > 9.22 µM (inactive) in test [3]; > 46 µM (inactive) in test [4]; 1.41 µM (active) in test [9]; 2 µM (active) in test [10]. The call in [5] was inactive. Moreover, the Potency result in test [17], in test [12] and in test [13] was “inactive” throughout. Also, the activity change, negative = inhibition in test [8] is 1.01% (inactive). The max response in test [8] (setting [18]) was found to be 12.8%; in test [8] (setting [19]), 12.5%.
